The record followed here is PubChem BioAssay.

For assay [1], the system named is Human papillomavirus type 1a protein E7 (residues 44-93). The assay can be described thus: HPV1a E7 fragment binders on microarrays, primary screen, biochemical, small-molecule microarray, residues 44-93, 635 nm fluorescence (AID 1108).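 Note: E7 fragment applied at 1 µg/mL in TBST for 1 h at 4 C; score combines spot fluorescence with its signal to noise ratio.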 Particulars: small-molecule microarray binding, fluorescence 635 nm; higher = more signal.
A short description of assay [2]: modulators of HCV replicon luciferase signal, primary screen, HCV replication inhibitor project, Huh7 cells, luciferase reporter (AID 1109).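 Note: huh7 hepatoma cells harbouring a luciferase neomycin HCV replicon reporter; luciferase luminescence as measure of HCV replicon replication; test concentration not given here.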 Particulars: 48 h, higher = more signal. On the technique in general: In antiviral work, replicon cells carry a viral genome segment that copies itself.
Assay [3] deals with Left-right determination factor 2 (Homo sapiens) (UniProt O00292). The assay can be described thus: LEFTY2 binders on small-molecule microarrays, primary screen, biochemical, small-molecule microarray, 635 nm fluorescence scan (AID 1110). Particulars: LEFTY2 binding, higher = more signal.
For assay [4], the target named is Calmodulin-1 (Homo sapiens) (UniProt P0DP23). The assay is described as follows: CALM1 binders on microarrays, EGTA buffer, profiling panel, biochemical, small-molecule microarray, Cy5-labelled CALM1 (AID 1111).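 Note: labelled calmodulin applied in Tris saline Tween buffer holding calcium plus EGTA and DTT.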 Conditions: Cy5-CALM1 binding fluorescence, higher = more signal.
Assay [5] has the same target. The assay is described as follows: calcium-bound CALM1 binders on microarrays, profiling panel, artefact control for SMM control-protein annotation, biochemical, small-molecule microarray, Cy5-labelled CALM1, plus calcium (AID 1112).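 Note: score merges spot fluorescence with signal to noise from triplicate slides.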 Particulars: Cy5-CALM1 binding fluorescence, higher = more signal.
A short description of assay [6]: small-molecule microarray binders of probe aWnt5a, primary screen, biochemical, biotinylated probe, 635/667 nm fluorescence (AID 1113).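 Note: score merges 667 nm fluorescence intensity with signal-to-noise per printed feature.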 Particulars: higher = more signal.
Assay [7] can be described thus: small-molecule microarray binders of probe aShh, primary screen, biochemical, biotinylated probe, 635/667 nm fluorescence (AID 1114).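 Note: probe is biotin-labelled aShh protein from a stem cell growth factor screen; measures binding of labelled protein to compounds printed on the slide; score merges feature fluorescence at 667 nm with signal-to-noise.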 Conditions: higher = more signal.
Assay [8] can be described thus: small-molecule microarray binders of probe aNog, primary screen, biochemical, biotinylated probe, 635/667 nm fluorescence (AID 1115).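 Note: probe is biotinylated aNog protein used at 0.15 µg/mL for 1 h at 4 C; z-score combines 667 nm fluorescence of each spot with its signal to noise.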 Conditions: higher = more signal.
Assay [9] deals with Torsin-1A-interacting protein 1 (Homo sapiens) (UniProt Q5JTV8). The assay is described as follows: LAP1 binders from COS7 cell lysate, primary screen, small-molecule microarray, 635/667 nm fluorescence (AID 1116). Particulars: COS7-hLAP1 lysate binding, 635 nm fluorescence, higher = more signal.
Assay [10] addresses Alpha-bungarotoxin (Bungarus multicinctus) (UniProt P60615). The assay can be described thus: alpha-bungarotoxin binders on microarray, profiling panel, artefact control for SMM control protein annotation, biochemical, small-molecule microarray, Alexa647 label, 635/667 nm fluorescence (AID 1117). Particulars: alpha-BTX-A647 binding fluorescence, higher = more signal.

Chain of Left-right determination factor 2 (Homo sapiens) (O00292 whole entry, looked up): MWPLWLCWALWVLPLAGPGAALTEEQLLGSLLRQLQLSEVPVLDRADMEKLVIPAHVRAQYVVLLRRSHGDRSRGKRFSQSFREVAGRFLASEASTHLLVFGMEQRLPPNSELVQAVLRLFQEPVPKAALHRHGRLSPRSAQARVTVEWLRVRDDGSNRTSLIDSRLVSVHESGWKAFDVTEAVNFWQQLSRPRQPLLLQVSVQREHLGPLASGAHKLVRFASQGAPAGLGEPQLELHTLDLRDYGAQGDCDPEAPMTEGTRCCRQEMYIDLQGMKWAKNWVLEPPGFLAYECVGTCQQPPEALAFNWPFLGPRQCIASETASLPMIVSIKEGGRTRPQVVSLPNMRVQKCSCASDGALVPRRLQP
Chain of Torsin-1A-interacting protein 1 (Homo sapiens) (Q5JTV8 whole entry, looked up): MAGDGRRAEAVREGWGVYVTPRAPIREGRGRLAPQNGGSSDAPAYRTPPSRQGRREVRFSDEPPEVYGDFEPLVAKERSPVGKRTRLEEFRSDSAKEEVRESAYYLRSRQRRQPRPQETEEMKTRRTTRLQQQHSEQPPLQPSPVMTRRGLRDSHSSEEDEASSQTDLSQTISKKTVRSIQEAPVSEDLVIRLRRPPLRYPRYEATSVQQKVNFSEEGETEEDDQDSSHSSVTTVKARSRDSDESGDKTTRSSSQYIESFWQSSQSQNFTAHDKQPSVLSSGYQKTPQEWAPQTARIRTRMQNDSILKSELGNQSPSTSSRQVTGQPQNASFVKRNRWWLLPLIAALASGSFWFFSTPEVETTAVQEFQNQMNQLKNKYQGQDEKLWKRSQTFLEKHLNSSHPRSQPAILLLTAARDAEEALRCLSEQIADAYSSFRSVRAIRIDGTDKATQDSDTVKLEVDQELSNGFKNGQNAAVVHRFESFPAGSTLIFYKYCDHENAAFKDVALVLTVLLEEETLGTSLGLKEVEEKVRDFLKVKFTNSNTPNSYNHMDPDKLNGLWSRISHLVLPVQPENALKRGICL
Chain of Alpha-bungarotoxin (Bungarus multicinctus) (P60615 whole entry, looked up): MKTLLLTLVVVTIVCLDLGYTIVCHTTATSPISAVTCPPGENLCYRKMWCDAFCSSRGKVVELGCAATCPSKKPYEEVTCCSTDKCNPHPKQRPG

Turning to `CCOC(=O)CCN1C(=O)[C@H]2[C@H]3[C@H](O)[C@H](O)CC(=NOC[C@@H](O)COCc4ccco4)[C@H]3CC[C@H]2C1=O`, the composite z-score in assay [1] is 1.11; in assay [3], 0.622; in [4], -0.039; in assay [5], -0.438; in assay [6], -0.152; in assay [7], -0.0769. Moreover, the composite z-score was -0.0446 in assay [8], 0.0386 in [9] and 0.351 in assay [10]. The compound further had a z-score in [2] of -2.99.
For the compound `COc1ccc(O[C@@H]2[C@H](O)CO[C@H]2C=CC#Cc2ccccc2)cc1`, the composite z-score was -0.289 in [1]; 0.347 in [3]; -0.414 in assay [4]; -0.789 in assay [5]; -0.1 in assay [6]; -0.138 in assay [7]. Moreover, the results for the composite z-score in [8], in assay [9] and in [10] were -0.234, 0.17 and -0.891, respectively. For the same compound, in assay [2], the z-score was -0.0351.
Regarding `CCOC(=O)NN=C1C[C@@H](O)[C@@H](O)[C@@H]2[C@@H]3C(=O)N(C(C)(C)C)C(=O)[C@@H]3CC[C@@H]12`, the composite z-score was -0.772 in assay [1]; 0.45 in assay [3]; -0.671 in [4]; -1.54 in [5]; -0.278 in assay [6]; -0.75 in [7]. Also, the results for the composite z-score in assay [8], in [9] and in assay [10] were 0.154, -0.48 and -0.772, respectively. Also, in [2], the z-score was -0.529.
In the case of `COc1ccc(O[C@H]2C=C[C@@H](c3ccccc3)O[C@@H]2COC(=O)CCC(C)=NO[C@@H](C)c2cc(-c3c(C)cc(C)cc3C)no2)cc1`, the composite z-score in assay [1] is -1.13; in assay [3] it was -0.965; in [4], -0.977; in [5] it was -0.55; in assay [6] it was -0.194; in assay [7] it was 0.255. Moreover, the composite z-score is -0.0207 in [8], -1.16 in assay [9] and -0.707 in [10]. Moreover, the z-score in assay [2] was -1.15.
For the compound `COc1ccc(O[C@H]2C=C[C@@H](c3ccccc3)O[C@@H]2COC(=O)CCC(C)=NOC(C)CN2CCCCc3nc(C)c(C)cc32)cc1` (stereo not given in full), the composite z-score in [1] is 0.36; in assay [3] it was -0.106; in [4], -0.959; in [5], -0.203; in [6], -0.157; in [7] it was -0.138. Further, the composite z-score was -0.158 in assay [8], 0.168 in assay [9] and -0.47 in assay [10]. The compound further showed a z-score in [2] of -0.239.
Turning to `CC(C)(C)N1C(=O)[C@H]2[C@H]3[C@H](O)[C@H](O)CC(=NOCc4ccccc4)[C@@H]3CC[C@H]2C1=O`, the composite z-score in assay [1] was 0.093; in assay [3] it was 1.08; in assay [4], -0.266; in [5], -0.717; in [6], -0.0194; in [7], -0.0146. Further, the values for the composite z-score in [8], in [9] and in [10] were -0.352, 0.593 and 1.19, respectively. In addition, the z-score in [2] came to 0.656.
Take `CC[C@@H](c1ccccc1)n1c(=O)n2n(c1=O)[C@H]1[C@H](O)[C@@H]3O[C@@H]3C(=NOCC=C(C)CCC=C(C)C)[C@H]1CC2`: the composite z-score in assay [1] was 1.21; in [3], 0.827; in assay [4], -0.0812; in assay [5], -0.834; in assay [6], -0.001; in assay [7] it was -0.0866. Besides, the composite z-score in [8] was -0.136; in [9], 0.215; in [10], 0.0806. Besides, the z-score in [2] is -3.62.
As to `COc1ccc(O[C@H]2C=C[C@@H](c3ccccc3)O[C@@H]2COC(=O)CCC(C)=NOC[C@@H](C)[C@H](OCc2ccccc2)C(C)C)cc1`, the composite z-score in [1] is -2.09; in assay [3] it was -0.306; in assay [4] it was -1.65; in assay [5], -0.741; in [6], -0.0748; in assay [7] it was -0.283. The composite z-score was -0.233 in assay [8], -0.956 in assay [9] and -1.04 in assay [10]. In [2], this compound yielded a z-score of -0.667.
For the compound `C[C@@H]1CC[C@H]2C(=O)O[C@H](COc3ccc(C(C)(C)C)cc3)CN2[C@H]1c1ccc(Br)cc1`, the composite z-score in [1] was -0.387; in assay [3], 0.113; in [4], -0.11; in assay [5] it was 0.347; in assay [6], 0.721; in [7], -0.415. Moreover, the values for the composite z-score in assay [8], in [9] and in [10] were -0.514, -0.15 and 0.323, respectively. In assay [2], this compound returned a z-score of 0.0366.
Consider `COCCOC(=O)N1C(=O)[C@@]2(c3cc(C#CCNC(N)=O)ccc31)[C@H](c1ccc(O)cc1)N1[C@H](c3ccccc3)[C@H](c3ccccc3)OC(=O)[C@H]1[C@@H]2C(=O)N1CCCCCCC1`, for which the composite z-score in [1] was 1.13; in [3] it was 0.817; in assay [4], -0.0989; in assay [5], -0.218; in [6], -0.0718; in assay [7] it was 0.108. Further, the composite z-score in [8] is -0.559; in assay [9], 0.774; in assay [10] it was 0.413. In assay [2], the z-score was -0.768.
Take `CCCCC(=C=CC[C@H](O)c1ccccc1OCCO)C[C@H](O)COCc1ccccc1`: the composite z-score was -0.156 in assay [1]; -0.233 in assay [3]; 1.22 in [4]; 0.768 in assay [5]; -0.124 in assay [6]; -0.138 in assay [7]. Moreover, the composite z-score in [8] came out at 0; in assay [9] it was 1.65; in assay [10] it was 1.04. For the same compound, in [2], the z-score is -1.92.
